Test results published in PubChem BioAssay (NCATS).
Results filed as inconclusive are left out. The source made the active and inactive calls. The call rests on the fitted dose curve. Bridge positions count the residues as written; N and C are the ends. Peptide text beside a SMILES is read from it.

Columns and labels:
[1] = Primary qHTS for Huh7 cytotoxicity: counterscreen for inhibitors of MERS-S pseudotyped particle cell entry (AID 1479147); conditions: outcome: dose series up to 57.1 µM unless noted
[2] = Primary qHTS for inhibitors of MERS-S pseudo-typed particle cell entry (AID 1479149); conditions: outcome: dose series up to 57.1 µM unless noted; further: nearly all actives have a fitted effect of over 60% in size
[3] = Primary qHTS for Vero E6 cytotoxicity: counterscreen for inhibitors of SARS-S pseudo-typed particle cell entry (AID 1479150); conditions: outcome: dose series up to 57.1 µM unless noted
[4] = Cytotoxicity counterscreen for inhibitors of SARS-CoV-2 cell entry (AID 1645845); conditions: outcome: dose series up to 57.1 µM unless noted; further: nearly all actives have a fitted effect of over 50% in size
How it was run: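 After a 15 min room-temperature ATPLite 1step step, luminescence reflected ATP remaining in HEK293-ACE2 cells exposed to compound for 1 h plus 48 h at 37 C, with percent activity set by cell and no-cell controls.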

[5] = Primary qHTS to identify inhibitors of SARS-CoV-2 cell entry (AID 1645846); conditions: SARS-CoV-2 pseudovirus cell entry assay, luminescence; activity change, negative = inhibition: at 57.1 µM (top of the series) unless noted; further: nearly all actives have a fitted effect of over 45% in size; further: potency means the concentration at half of the fitted maximal effect
How it was run: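 HEK293 cells stably expressing human ACE2, pre-treated 1 h with compound, then infected with MLV particles pseudotyped with Wuhan-Hu-1 spike (C-terminal 19-aa truncation). Luciferase luminescence after 48 h at 37 °C, normalised to spike PP and bald PP.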

CC[C@H]1OC(=O)C[C@@H](O)[C@H](C)[C@@H](O[C@@H]2O[C@H](C)[C@@H](O)[C@H](N(C)C)[C@H]2O)[C@@H](CCN2C[C@H](C)C[C@H](C)C2)C[C@@H](C)C(=O)/C=C/C(C)=C/[C@@H]1CO[C@@H]1O[C@H](C)[C@@H](O)[C@@H](OC)[C@H]1OC
inactive: Potency [1] | Potency [2] | Potency [3] | Potency [4]

Cc1ccc([C@@H]2O[C@H](CO)[C@@H](O)[C@H](O)[C@H]2O)cc1Cc1ccc(-c2ccc(F)cc2)s1
active: Potency [5] 17.8 µM
inactive: Potency [1] | Potency [2] | Potency [3] | Potency [4]

CC1CC(OC(=O)C(O)c2ccccc2)CC(C)(C)C1 (stereo not given)
inactive: Potency [1] | Potency [2] | Potency [3] | Potency [4]

CO/N=C(\C(=O)N[C@@H]1C(=O)N2C(C(=O)OCOC(=O)C(C)(C)C)=C(/C=C\c3scnc3C)CS[C@H]12)c1csc(N)n1
inactive: Potency [1] | Potency [2] | Potency [3] | Potency [4]

Cc1ccc(/C(=C\CN2CCCC2)c2cccc(/C=C/C(=O)O)n2)cc1
inactive: Potency [1] | Potency [2] | Potency [3] | Potency [4]

N[C@@H](C(=O)N[C@@H]1C(=O)N2C(C(=O)O)=C(Cl)CC[C@H]12)c1ccccc1
inactive: Potency [1] | Potency [2] | Potency [3] | Potency [4]
-20.1%: activity change, negative = inhibition [5]

NCCC[C@H](NC(=O)[C@@H]1CCCN1C(=O)[C@@H]1CSSC[C@H](N)C(=O)N[C@@H](Cc2ccc(O)cc2)C(=O)N[C@@H](Cc2ccccc2)C(=O)N[C@@H](CCC(N)=O)C(=O)N[C@@H](CC(N)=O)C(=O)N1)C(=O)NCC(N)=O
-24.3%: activity change, negative = inhibition [5]
inactive: Potency [1] | Potency [2] | Potency [3] | Potency [4]

CCCCCCCCCCCCOC(=O)CS(=O)(=O)O
inactive: Potency [1] | Potency [2] | Potency [3] | Potency [4]

O=C(O)c1cc(O)c2c(c1)[C@H]([C@H]1c3cc(C(=O)O)cc(O)c3C(=O)c3c(O[C@@H]4O[C@H](CO)[C@@H](O)[C@H](O)[C@H]4O)cccc31)c1cccc(O[C@@H]3O[C@H](CO)[C@@H](O)[C@H](O)[C@H]3O)c1C2=O
inactive: Potency [1] | Potency [2] | Potency [3] | Potency [4]

C[N+](C)(C)CC(O)CC(=O)O (stereo not given)
inactive: Potency [1] | Potency [2] | Potency [3] | Potency [4]

CCOc1ccc(N=C(C)Nc2ccc(OCC)cc2)cc1
inactive: Potency [1] | Potency [2] | Potency [3] | Potency [4]

CC1(C)SC2C(NC(=O)Cc3ccccc3)C(=O)N2C1C(=O)O (stereo not given)
-15.9%: activity change, negative = inhibition [5]
inactive: Potency [1] | Potency [2] | Potency [3] | Potency [4]

CC(C)(C)NC(=O)N[C@H](C(=O)N1C[C@H]2[C@@H]([C@H]1C(=O)NC(CC1CCC1)C(=O)C(N)=O)C2(C)C)C(C)(C)C (stereo not given in full)
inactive: Potency [1] | Potency [2] | Potency [3] | Potency [4]

CC1CCCCN1CCCOC(=O)c1ccccc1 (stereo not given)
inactive: Potency [1] | Potency [2] | Potency [3] | Potency [4]

COc1cc(N)cn[n+]1-c1ccccc1
inactive: Potency [1] | Potency [2] | Potency [3] | Potency [4]

NS(=O)(=O)c1cc2c(cc1Cl)NC(Cc1ccccc1)NS2(=O)=O (stereo not given)
inactive: Potency [1] | Potency [2] | Potency [3] | Potency [4]

CC1(C)C[C@H]1C(=O)N/C(=C\CCCCSC[C@@H](N)C(=O)O)C(=O)O
-28.6%: activity change, negative = inhibition [5]
inactive: Potency [1] | Potency [2] | Potency [3] | Potency [4]

CCCCCCCCCCCCCCCC(=O)OCC(O)C1OC(=O)C(O)=C1O (stereo not given)
inactive: Potency [1] | Potency [2] | Potency [3] | Potency [4]

CC(=O)OCC1=C(C(=O)O)N2C(=O)[C@@H](NC(=O)[C@H](N)c3ccccc3)[C@H]2SC1
inactive: Potency [1] | Potency [2] | Potency [3] | Potency [4]
-7.18%: activity change, negative = inhibition [5]

OC(c1ccccc1)(c1ccccc1)C12CC[N+](CCOCc3ccccc3)(CC1)CC2
inactive: Potency [1] | Potency [2] | Potency [3] | Potency [4]

CC1=C(C(=O)O)N2C(=O)[C@@H](NC(=O)[C@H](N)C3=CCC=CC3)[C@@H]2SC1
inactive: Potency [1] | Potency [2] | Potency [3] | Potency [4]
-32.9%: activity change, negative = inhibition [5]

NCCCC[C@H](NC(=O)[C@@H]1CCCN1C(=O)[C@@H]1CSSC[C@H](NC(=O)CNC(=O)CNC(=O)CN)C(=O)N[C@@H](Cc2ccc(O)cc2)C(=O)N[C@@H](Cc2ccccc2)C(=O)N[C@@H](CCC(N)=O)C(=O)N[C@@H](CC(N)=O)C(=O)N1)C(=O)NCC(N)=O (H-GGGCYFQNCPKG-NH2; disulfide 4-9)
inactive: Potency [1] | Potency [2] | Potency [3] | Potency [4]

CCN(CC)CCS(=O)(=O)[C@@H]1CCN2C(=O)c3coc(n3)CC(=O)C[C@H](O)/C=C(C)/C=C/CNC(=O)/C=C/[C@@H](C)[C@@H](C(C)C)OC(=O)[C@@H]12
-29%: activity change, negative = inhibition [5]
inactive: Potency [1] | Potency [2] | Potency [3] | Potency [4]

CC(C)OC(=O)[C@H](C)N[P@@](=O)(OC[C@H]1O[C@@H](n2ccc(=O)[nH]c2=O)[C@](C)(F)[C@@H]1O)Oc1ccccc1
-25.3%: activity change, negative = inhibition [5]
inactive: Potency [1] | Potency [2] | Potency [3] | Potency [4]
